Test results taken from PubChem BioAssay AID2018 (Sanford-Burnham Center for Chemical Genomics, 2009).
The campaign covered roughly 1,200 compounds. About 600 (50%) were called active. The set was probably picked from earlier hits. The list shows a part of the results. Measured potencies and affinities stand elsewhere. Unmarked numbers belong to inactive results. Rule as the data show it: active = inhibition above about 42%; inactive = the rest.

molecular target: SUMO-conjugating enzyme UBC9 (Homo sapiens) (UniProt P63279); experiment: SUMOylation inhibitor hit validation, confirmation, SUMOylation inhibitor project, biochemical, AlphaScreen (AID 2018); conditions: AlphaScreen in vitro SUMOylation assay; at 35 µM; hits give high values
Sequence (P63279 whole entry, looked up): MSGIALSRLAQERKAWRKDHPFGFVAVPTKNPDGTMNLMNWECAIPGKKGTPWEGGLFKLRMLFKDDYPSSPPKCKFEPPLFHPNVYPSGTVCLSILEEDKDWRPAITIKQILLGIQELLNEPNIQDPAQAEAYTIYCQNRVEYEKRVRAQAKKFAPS

Compound	inhibition
COCCCn1c(N)c(C(=O)Nc2ccccc2)c2nc3ccccc3nc21	-4.1%
Cc1cc(/C=C2\C(=O)NC(=O)N(Cc3ccccc3)C2=O)c(C)n1-c1ccc(Cl)c(C(=O)O)c1	102% (active)
COCCNC(=O)c1c(N)n(CCC(C)C)c2nc3ccccc3nc12	-54.5%
Nc1c(C(=O)NCCCc2ccccc2)c2nc3ccccc3nc2n1Cc1cccs1	-10.2%
CCOCCCn1c(N)c(C(=O)Nc2sc3c(c2C(=O)OC)CCCC3)c2nc3ccccc3nc21	47% (active)
CCC(C)NC(=O)c1c(N)n(CCCOC)c2nc3ccccc3nc12 (centres undefined)	74% (active)
O=C(c1cccn2c(=O)c3ccc(Cl)cc3nc12)N1CCC2(CC1)OCCO2	20.5%
CN1C[C@H](CO)C=C2c3cccc4[nH]cc(c34)C[C@H]21	10.8%
O=C(O)CCn1cc(C=C2C(=O)NC(=O)NC2=O)c(-c2ccc(Br)cc2)n1	1%
CCCCNC(=O)c1c(N)n(CCCOC)c2nc3ccccc3nc12	102% (active)
CCCCn1c(N)c(C(=O)OCC2CCCO2)c2nc3ccccc3nc21 (centres undefined)	25.4%
COCCNC(=O)c1c(NC(=O)c2ccco2)n(Cc2ccccc2)c2nc3ccccc3nc12	-28.4%
CC(C)CCNC(=O)c1c(N)n(Cc2ccc3c(c2)OCO3)c2nc3ccccc3nc12	18.5%
CCCCn1c(NS(=O)(=O)c2ccccc2)c(C(=O)OCC)c2nc3ccccc3nc21	101% (active)
CC(C)OCCCNC(=O)c1c(N)n(CC2CCCO2)c2nc3ccccc3nc12 (centres undefined)	-76.6%
Cn1c(O)c(/C=C2\N=c3ccccc3=C2CCNC(=S)NC2CC2)c(=O)n(C)c1=O	58.6% (active)
CN1CCN(c2ccc3nccnc3c2)CC1	6.7%
CCN(CC)c1ccc([N+](=O)[O-])c2cccnc12	33.7%
CCC(C)NC(=O)c1c(N)n(Cc2ccc3c(c2)OCO3)c2nc3ccccc3nc12 (centres undefined)	11%
CC(C)CCn1c(N)c(C(=O)NCc2cccs2)c2nc3ccccc3nc21	4.2%
CC(C)CNC(=O)c1c(N)n(Cc2ccc3c(c2)OCO3)c2nc3ccccc3nc12	-19.8%
CCCNC(=O)c1c(N)n(CC2CCCO2)c2nc3ccccc3nc12 (centres undefined)	-23.2%
Cc1c(CC(=O)N2C[C@H]3C[C@@H](C2)c2cccc(=O)n2C3)c(=O)oc2c(C)c(O)ccc12	54.2% (active)
CN1CCC2(CC1)C(C#N)=C(N)NC(S)=C2C#N	38.8%
O=C(O)CC1OCC=C2CN3CCC45C6=CC(=O)C(=O)C([N+](=O)[O-])=C6NC4C1C2CC35 (centres undefined)	102% (active)

Compound	inhibition
COc1ccc(OC)c(N2C(=O)NC(=O)/C(=C/c3ccc([N+](=O)[O-])s3)C2=O)c1	86.3% (active)
COc1ccc(Cc2nccc3cc(OC)c(OC)cc23)cc1OC	37.6%
Cc1ccsc1C(=O)C1CCCN(Cc2ccc(-n3cccn3)cc2)C1 (centres undefined)	-14.4%
CCCCCn1c(N)c(C(=O)NCc2cccs2)c2nc3ccccc3nc21	9.5%
CCC(C)NC(=O)c1c(N)n(CC2CCCO2)c2nc3ccccc3nc12 (centres undefined)	101% (active)
CN1CCN(c2ccc(S(C)(=O)=O)cc2[N+](=O)[O-])CC1	-12.2%
CC(C)[C@H]1C(=O)N2CCC[C@H]2[C@]2(O)O[C@](NC(=O)[C@@H]3C=C4c5cccc6[nH]cc(c56)C[C@H]4N(C)C3)(C(C)C)C(=O)N12	54.8% (active)
CCOC(=O)c1c(NC(=O)c2c(N)n(CCCOC)c3nc4ccccc4nc23)sc2c1CCCC2	41.9%
COCCCn1c(N)c(C(=O)OCCOC)c2nc3ccccc3nc21	10.5%
Cc1[nH]n(-c2ccccc2)c(=O)c1C(c1ccc([N+](=O)[O-])cc1)c1c(C)[nH]n(-c2ccccc2)c1=O	102% (active)
CCCCn1c(NC(=O)c2ccco2)c(C(=O)OCC)c2nc3ccccc3nc21	62.6% (active)
COCCCn1c(N)c(C(=O)NCCC(C)C)c2nc3ccccc3nc21	-40.9%
CC(=O)c1ccc2c(c1)C1C(Cl)C(Sc3ccccc3[N+](=O)[O-])CC1C(C(=O)O)N2 (centres undefined)	102% (active)
CCCNC(=O)c1c(N)n(Cc2ccc3c(c2)OCO3)c2nc3ccccc3nc12	13.5%
CCCCn1c(N)c(C(=O)NCc2cccs2)c2nc3ccccc3nc21	51.4% (active)
c1ccc2c(NC3=NCCS3)cccc2c1	19.6%
CN1CCc2nc3sc(C#N)c(N)c3c(-c3cccs3)c2C1	29.8%
CC(C)CCNC(=O)c1c(N)n(CC2CCCO2)c2nc3ccccc3nc12 (centres undefined)	-37.9%
CCCCn1c(NS(=O)(=O)c2ccc(C)cc2)c(C(=O)OCC)c2nc3ccccc3nc21	28.2%
COc1cc(Cn2c(N)c(C(=O)NCc3ccco3)c3nc4ccccc4nc32)cc(OC)c1OC	50.8% (active)
COCCCn1c(N)c(C(=O)NCc2ccco2)c2nc3ccccc3nc21	-8.5%
CC(=O)c1ccc2c(c1)C1C(Cl)C(Sc3ccccc3[N+](=O)[O-])CC1C(c1ccccc1[N+](=O)[O-])N2 (centres undefined)	38.6%
Nc1c(C(=O)NC2CCCC2)c2nc3ccccc3nc2n1CC1CCCO1 (centres undefined)	100% (active)
COc1ccc(Cn2c(N)c(C(=O)NCc3ccco3)c3nc4ccccc4nc32)cc1	-14.9%
